Data on 11 compounds can be found in paper PMC5540273 (PLoS ONE, 2017).

What all share (settings): concentration: 1 μM, replicates: in singlicate; n = 1
In test [1] the test system is PDPK1.
Test [2] has as its system PFTAIRE2.
For test [3], the system named is T1, PFTK1.
T1 construct: gene CDK14

Test [4] has as its system PHKG1.
For test [5], the system named is PHKG2.
The subject of test [6] is PIK3C2B.
Test [7] concerns PIK3C2G.
Test [8] deals with PIK3CA.
Test [9] relates to PIK3CB.
Test [10] concerns PIK3CD.
Test [11] deals with PIK3CG.
Test [12] has as its system T2, PIK4CB.
T2 construct: gene PI4KB

The test system of test [13] is PIKFYVE.
The subject of test [14] is PIM1.
For test [15], the system named is PIM2.
Test [16] deals with PIM3.
For test [17], the system named is PIP5K1A.
For test [18], the system named is PIP5K1C.
Test [19] relates to PIP5K2B.
Test [20] deals with T3, PIP5K2C.
T3 construct: gene PIP4K2C

The structures appear in SMILES notation.
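Also: KINOMEscan kinase panel screen.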

In the case of `Cc1ccccc1COc1cc(-n2cnc3cc(Cl)ccc32)sc1C(N)=O` [GW813349], the “%Inh” value in test [1] is recorded as 0%; in [2], 0%; in [3], 0%; in test [4], 0%; in test [5] it was 0%; in [6] it was 24%. In addition, the “%Inh” value in test [7] came out at 17%; in [8], 21%; in [9], 0%; in test [10], 0%; in test [11], 24%; in test [12] it was 0%. The “%Inh” value came out at 0% in test [13]; 2% in [14]; 18% in [15]; 0% in test [16]; 24% in [17]; 37% in test [18]. In addition, the “%Inh” value in test [19] came to 0%; in test [20] it was 24%.
Take `COc1ccc(CNC(=O)NC2CCN(c3ccnc(Nc4ccc(F)cc4)n3)C2)cc1` (stereo not shown) [GSK1379706]: the “%Inh” value in test [1] worked out at 0%; in test [2], 0%; in test [3], 1%; in test [4] it was 7%; in [5] it was 0%; in [6], 0%. The “%Inh” value is reported as 0% in [7]; 2% in test [8]; 0% in test [9]; 8% in test [10]; 7% in test [11]; 17% in test [12]. The “%Inh” value is listed as 0% in [13]; 12% in test [14]; 0% in test [15]; 0% in [16]; 44% in test [17]; 63% in [18]. In addition, the “%Inh” value amounted to 20% in [19] and 54% in test [20].
Take `COC(=O)c1c(-c2ccccc2)c2cc(C)ccc2c(=O)n1Cc1ccccc1`: the “%Inh” value is listed as 0% in test [1]; 0% in test [2]; 2% in test [3]; 0% in [4]; 15% in [5]; 0% in [6]. In addition, the “%Inh” value in test [7], in test [8], in [9], in [10], in [11] and in test [12] was 0% in each case. The “%Inh” value in test [13] worked out at 0%; in [14] it was 2%; in [15], 0%; in [16] it was 0%; in test [17], 13%; in test [18] it was 20%. In addition, the “%Inh” value worked out at 5% in test [19] and 1% in [20].
Regarding `CCC(=O)c1c(-c2ccccc2)c2cc(Cl)ccc2c(=O)n1Cc1cc(C(=O)NC2CC2)n(C)n1`, the “%Inh” value in test [1], in test [2], in test [3], in test [4], in [5] and in [6] was 0% throughout. Further, the “%Inh” value in test [7] turned out to be 37%; in test [8] it was 0%; in [9], 21%; in test [10], 14%; in [11], 0%; in test [12], 0%. The “%Inh” value in [13] was determined as 25%; in test [14], 0%; in [15] it was 0%; in test [16], 11%; in test [17], 0%; in [18], 0%. Also, the results for the “%Inh” value in test [19] and in [20] were 32% and 12%, respectively.
For the compound `COc1cc2ncn(-c3cc(OCc4ccncc4)c(C(N)=O)s3)c2cc1OC` [GSK336313], the “%Inh” value was 0% in test [1]; 27% in test [2]; 16% in test [3]; 0% in test [4]; 0% in [5]; 0% in test [6]. For the same compound, the “%Inh” value in test [7] is recorded as 0%; in test [8] it was 1%; in test [9], 0%; in test [10], 0%; in test [11] it was 12%; in [12], 0%. In addition, the “%Inh” value in test [13] came out at 0%; in test [14], 0%; in test [15], 0%; in test [16] it was 0%; in test [17], 0%; in [18] it was 30%. In addition, the results for the “%Inh” value in test [19] and in [20] were 22% and 0%, respectively.
`Fc1cccc(CSc2nnc(-c3ccc4c(c3)CCO4)o2)c1`: the “%Inh” value is 0% in test [1]; 10% in [2]; 0% in test [3]; 1% in [4]; 0% in test [5]; 1% in [6]. Further, the “%Inh” value in [7] was found to be 17%; in [8] it was 10%; in test [9], 14%; in test [10], 0%; in test [11] it was 10%; in test [12], 2%. Further, the “%Inh” value in test [13] was found to be 7%; in [14], 13%; in test [15], 18%; in test [16] it was 9%; in test [17] it was 13%; in test [18], 5%. In addition, the figures for the “%Inh” value in test [19] and in [20] were 34% and 0%, respectively.
Regarding `CN1C(=O)C(Nc2cc(Cl)c(O)c(Cl)c2)=C(c2ccc(Cl)cc2)C1=O` [SB-404321], the “%Inh” value in test [1], in test [2], in test [3], in test [4], in [5] and in test [6] was 0% in each case. In addition, the “%Inh” value in test [7] is 0%; in [8], 0%; in test [9], 0%; in test [10], 0%; in [11], 10%; in [12], 36%. Also, the “%Inh” value in test [13] is listed as 24%; in test [14], 0%; in test [15], 0%; in test [16], 0%; in test [17], 0%; in test [18], 27%. For the same compound, the “%Inh” value in [19] stood at 0%; in test [20], 30%.
Turning to `COc1cc(OC)cc(-c2cc3cnc(N)nc3nc2NC(=O)NC(C)(C)C)c1`, the “%Inh” value in [1] was determined as 0%; in [2], 0%; in test [3] it was 0%; in test [4], 13%; in test [5] it was 0%; in test [6], 65%. Moreover, the “%Inh” value is recorded as 74% in test [7]; 0% in [8]; 32% in test [9]; 0% in test [10]; 5% in [11]; 0% in [12]. The “%Inh” value in test [13] is listed as 44%; in test [14] it was 0%; in [15] it was 0%; in [16], 0%; in test [17], 37%; in test [18], 0%. The “%Inh” value in test [19] and in [20] was 0% each time.
For the compound `O=C(Nc1n[nH]c2cc(-c3ccccc3F)ccc12)C1CC1` [SB-733371], the “%Inh” value in test [1] is recorded as 0%; in test [2], 12%; in test [3], 0%; in test [4] it was 0%; in [5], 0%; in test [6] it was 2%. The “%Inh” value in [7] stood at 3%; in [8] it was 0%; in test [9] it was 18%; in test [10], 0%; in [11], 6%; in test [12], 0%. Besides, the “%Inh” value in test [13] was found to be 10%; in [14], 0%; in test [15], 0%; in [16], 0%; in test [17], 32%; in [18], 0%. For the same compound, the figures for the “%Inh” value in [19] and in [20] were 24% and 0%, respectively.
For the compound `CCn1c(-c2ccoc2)nc2cnccc21` [SB-733887], the “%Inh” value in test [1] stood at 0%; in test [2], 15%; in test [3] it was 0%; in test [4], 0%; in test [5], 0%; in [6], 6%. Moreover, the “%Inh” value in test [7] stood at 0%; in [8], 0%; in test [9], 0%; in test [10] it was 0%; in test [11], 0%; in test [12], 20%. The “%Inh” value in test [13] turned out to be 3%; in test [14], 0%; in test [15], 0%; in test [16], 36%; in test [17] it was 11%; in [18], 0%. Also, the “%Inh” value turned out to be 0% in test [19] and 32% in [20].
`C[C@@H]1CC[C@H](C(=O)NC2CCCCC2)CN1c1cc(-c2ccc3c(N)n[nH]c3c2)nc(N)n1` [GSK2291363]: the “%Inh” value in test [1] is recorded as 95.3%; in [2] it was 26%; in [3], 27%; in test [4], 0%; in [5] it was 17%; in test [6] it was 0%. Moreover, the “%Inh” value in test [7], in [8], in [9], in [10], in test [11] and in test [12] was 0% throughout. Besides, the “%Inh” value in test [13] stood at 0%; in test [14], 22%; in test [15], 0%; in [16] it was 8%; in [17], 100%; in test [18] it was 53%. Further, the results for the “%Inh” value in test [19] and in test [20] were 52% and 30%, respectively.
